The source made the active and inactive calls.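 How the source made its calls, unless noted: active means fluorescence slope higher than the sample average by over 3 SD (cut at about -0.22 in these data, passing the limit was not always enough); inactive means the rest.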
Tests used:
[1] = inhibitors of TNFa-induced NFkB p65 translocation, primary screen, imaging, HUVEC, MLSMR starter and 10KST1 sets (AID 438;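 active means inhibition above 20% together with a positive visual image hit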;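 further: compound added about 3h40 before a 20 min TNFalpha stimulation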;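 on inhibition: signal is the nuclear over cytoplasmic p65 intensity ratio per well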); conditions: HUVEC TNFa-induced p65 nuclear translocation; cell count: measured here: nuclei count (cytotoxicity indicator), at 2.08 µM; inhibition: at 2 µM, stronger effect = higher value, 0% TNFa-plus-vehicle, 100% no-TNFa wells
[2] = inhibitors of mutant huntingtin aggregation, primary screen, imaging, exon1htt(103Q)mCFP cells, high-content imaging (AID 483;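 active means visual image review flags a hit and inhibition of aggregation exceeds 20%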;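 further: compound exposure lasted 3 days before fixation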;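 on nuclei count: percent of the per-plate median nuclei count of sample wells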); conditions: exon1htt(103Q)mCFP cell line, aggregate imaging, at 2 µM; inhibition of aggregation: stronger effect = higher value; nuclei count: measured here: cell count, toxicity
[3] = inhibitors of E-selectin induction by TNFa, primary screen, imaging, HUVEC, immunofluorescence, MLSMR starter and 10KST1 sets (AID 487;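 active means visually confirmed hit in the image check and inhibition above 20%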;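 on inhibition: signal is fraction of cell area covered by stained E-selectin grains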;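 on nuclei count: 100% = median nuclei count of all wells on the same plate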); conditions: HUVEC TNFalpha-induced E-selectin immunofluorescence imaging, at 2 µM; inhibition: stronger effect = higher value; nuclei count: measured here: cell number, toxicity
[4] = target: Voltage-gated potassium channel subunit beta-2 (Rattus norvegicus) (UniProt P62483); assay: KvBeta enzyme negative modulators, primary screen, biochemical, NADPH fluorescence (AID 622); conditions: recombinant KvBeta, 4-cyanobenzaldehyde reduction, at 10 µM, stronger effect = higher value;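 further: slope of raw intensity against log time taken from 70 to 1610 s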
[5] = target: Voltage-gated potassium channel subunit beta-2 (Rattus norvegicus) (UniProt P62483); assay: KvBeta positive modulators, primary screen, biochemical, NADPH fluorescence (AID 623;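 active means NADPH fluorescence slope more negative than the mean of all samples by about 3 SD, 99.7% confidence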;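 further: fluorescence intensity change per second fitted from 20 to 320 s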); conditions: Recombinant KvBeta, NADPH fluorescence decrease slope, 10 min; at 10 µM; stronger effect = lower value
[6] = target: Alpha-2C adrenergic receptor (Homo sapiens) (UniProt P18825); assay: modulators of alpha2C/GIRK thallium flux, primary screen, cell-based, HEK293 alpha2C/GIRK1/2 (AID 624;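 active means fluorescence slope after compound addition differing from the mean of all screened samples at 99.7% confidence, in either direction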;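 further: slope of fluorescence ratio to pre-addition baseline per second over 15 to 24 s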); conditions: thallium flux BTC fluorescence, at 10 µM, actives lie on both sides
[7] = inhibitors of Sendai virus-induced IRF3 signaling, primary screen, TLR/RLR signaling modifier project, cell-based, Sendai virus stimulus, luciferase, 10K MLSCN set (AID 602276;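 active means inhibition at or above 50% at 10 µM; inactive means inhibition below 50%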;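 further: firefly luciferase from ISG56 promoter only with Renilla not read in this screen; 0% = Sendai virus plus DMSO and 100% = medium plus DMSO without virus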); conditions: HEK293 RL24 IRF3 luciferase reporter, at 10 µM, stronger effect = higher value
[8] = inhibitors of poly I:C-induced TLR3 signaling, primary screen, cell-based, poly I:C stimulus, luciferase, 10K MLSCN set (AID 602277;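 active means inhibition of the reporter signal at or above 50%; inactive means inhibition below 50%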); conditions: HEK293-TLR3 RL24 IRF3 luciferase reporter, at 10 µM, stronger effect = higher value

Chain of Alpha-2C adrenergic receptor (Homo sapiens) (P18825 whole entry, looked up): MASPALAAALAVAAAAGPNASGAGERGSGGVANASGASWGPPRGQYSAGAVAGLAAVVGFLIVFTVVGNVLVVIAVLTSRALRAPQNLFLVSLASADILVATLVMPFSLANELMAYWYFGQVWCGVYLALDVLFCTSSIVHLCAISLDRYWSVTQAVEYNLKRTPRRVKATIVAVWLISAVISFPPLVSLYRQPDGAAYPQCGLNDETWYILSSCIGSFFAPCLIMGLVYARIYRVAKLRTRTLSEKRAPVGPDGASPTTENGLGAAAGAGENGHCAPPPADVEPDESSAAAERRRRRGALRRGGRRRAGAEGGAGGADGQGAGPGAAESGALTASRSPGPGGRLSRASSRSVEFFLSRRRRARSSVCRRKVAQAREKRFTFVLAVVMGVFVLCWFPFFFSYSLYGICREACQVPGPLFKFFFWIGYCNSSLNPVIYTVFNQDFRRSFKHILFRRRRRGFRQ
Chain of Voltage-gated potassium channel subunit beta-2 (Rattus norvegicus) (P62483 whole entry, looked up): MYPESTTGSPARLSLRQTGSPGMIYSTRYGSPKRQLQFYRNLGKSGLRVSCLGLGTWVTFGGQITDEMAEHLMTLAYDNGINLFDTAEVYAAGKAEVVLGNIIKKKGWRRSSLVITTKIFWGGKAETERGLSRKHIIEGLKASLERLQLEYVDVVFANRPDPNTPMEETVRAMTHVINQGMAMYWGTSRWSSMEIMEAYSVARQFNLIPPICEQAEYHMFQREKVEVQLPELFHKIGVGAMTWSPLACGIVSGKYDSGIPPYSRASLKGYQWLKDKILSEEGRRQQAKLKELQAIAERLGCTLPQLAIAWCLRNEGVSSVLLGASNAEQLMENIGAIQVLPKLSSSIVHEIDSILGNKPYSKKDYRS

| Compound | cell count [1] | inhibition [1] | inhibition of aggregation [2] | nuclei count [2] [%] | inhibition [3] | nuclei count [3] [%] | fluorescence slope [4] | NADPH fluorescence slope [5] | slope [6] | inhibition [7] | inhibition [8] |
| --- | --- | --- | --- | --- | --- | --- | --- | --- | --- | --- | --- |
| Cc1cc(NC(=O)c2cnn3c(C(F)F)cc(C4CC4)nc23)no1 | 747 | -3.3% (inactive) | 23% (inactive) | 100 | 27.3% (inactive) | 98.5 | -0.486 (inactive) | -3.5e-05 (inactive) | 0.00638 (inactive) | 9.48% (inactive) | 19.3% (inactive) |
| Cn1nnnc1SCC(=O)N1CCN(c2cccc(Cl)c2)CC1 | 360 | -2.9% (inactive) | 10.8% (inactive) | 94.4 | -206% (inactive) | 115 | -0.619 (inactive) | -2.9e-06 (inactive) | 0.00492 (inactive) | 7.81% (inactive) | 11.3% (inactive) |
| N#CC(C(=O)NCCc1ccccc1)c1nc2ccccc2nc1N1CCOCC1 (centres undefined) | 389 | 5.7% (inactive) | -43.6% (inactive) | 103 | -176% (inactive) | 118 | -0.401 (inactive) | -2e-05 (inactive) | 0.00348 (inactive) | -27.6% (inactive) | -40.4% (inactive) |
| Cc1ccc(S(=O)(=O)NCCOC(=O)Nc2sc(=S)n(C)c2C)cc1 | 466 | 1.6% (inactive) | -2.2% (inactive) | 103 | 15% (inactive) | 108 | -0.5 (inactive) | 3.3e-05 (inactive) | 0.00618 (inactive) | -15% (inactive) | 15.5% (inactive) |
| CN(CCNS(=O)(=O)c1ccc2c(c1)oc(=O)n2C)Cc1ccccc1 | 739 | -6.7% (inactive) | -7.2% (inactive) | 95.2 | -65.3% (inactive) | 119 | -0.604 (inactive) | -4.2e-05 (inactive) | 0.0075 (inactive) | 9.41% (inactive) | 39.8% (inactive) |
| O=C(Nc1cccnc1)c1ccc2c(c1)C(=O)N(Cc1cccnc1)C2=O | 386 | 1.4% (inactive) | 9% (inactive) | 105 | -26.9% (inactive) | 99.7 | -0.615 (inactive) | -1.2e-05 (inactive) | 0.00348 (inactive) | 5.57% (inactive) | 11.9% (inactive) |
| COc1ccc(N2CCN(C(c3ccccc3)c3sc4nc(C)nn4c3O)CC2)cc1 (centres undefined) | 694 | -12.9% (inactive) | -0.9% (inactive) | 112 | -21.7% (inactive) | 96.4 | -0.452 (inactive) | -4.8e-05 (inactive) | 0.00526 (inactive) | 8.1% (inactive) | 11.1% (inactive) |
| OC(COc1ccccc1)CN1C2=NCCCN2c2ccccc21 (centres undefined) | 295 | 1.6% (inactive) | -3.1% (inactive) | 81.2 | 5.3% (inactive) | 79.2 | -0.608 (inactive) | -4.2e-06 (inactive) | 0.00402 (inactive) | 20% (inactive) | 30.6% (inactive) |
| NC(=O)c1c(NC(=O)CN2CCCC2)sc2c1CCCC2 | 577 | 3% (inactive) | 5.3% (inactive) | 65.3 | 15.2% (inactive) | 84.6 | -0.599 (inactive) | -1.9e-05 (inactive) | 0.00312 (inactive) | -25.4% (inactive) | -70.1% (inactive) |
| O=C(COC(=O)C12CC3CC(CC(O)(C3)C1)C2)N1CCN(S(=O)(=O)c2ccc(Cl)cc2)CC1 | 371 | 4.7% (inactive) | 0.7% (inactive) | 95.7 | -72.7% (inactive) | 97.2 | -0.33 (inactive) | -1.9e-05 (inactive) | 0.00661 (inactive) | 8.77% (inactive) | 18% (inactive) |
| CCC(c1nnnn1Cc1ccco1)N(CCc1ccccc1)Cc1cc2cccc(C)c2[nH]c1=O (centres undefined) | 788 | -8.4% (inactive) | -2.2% (inactive) | 86.2 | -19.1% (inactive) | 110 | -0.396 (inactive) | -1.9e-05 (inactive) | 0.00487 (inactive) | 25.2% (inactive) | 31.5% (inactive) |
| CCOc1ccc(C2CC(c3cccc(C)c3)n3ncnc3N2)cc1 (centres undefined) | 666 | 0.3% (inactive) | -18.7% (inactive) | 90.6 | -13.6% (inactive) | 109 | -0.622 (inactive) | 1.7e-06 (inactive) | 0.0075 (inactive) | -8.73% (inactive) | 10.7% (inactive) |
| CCOC(=O)c1cc2c(=O)n3ccccc3nc2n(CCCOC)c1=NC(C)=O | 657 | 11.2% (inactive) | 21.5% (inactive) | 94.4 | -33.6% (inactive) | 82.5 | -0.133 (active) | 1.2e-05 (inactive) | 0.00482 (inactive) | 1.75% (inactive) | 9.93% (inactive) |
| Oc1cccc(C=NCc2ccccc2)c1O | 332 | -2.5% (inactive) | 15.5% (inactive) | 102 | -100% (inactive) | 130 | -0.46 (inactive) | -4e-05 (inactive) | 0.00215 (inactive) | 10.5% (inactive) | 41.8% (inactive) |
